In the library only some 21% were active in any assay of this set; here they are far more common.
FBPA Giardia inh: Giardia lamblia aldolase inhibition | 290,000 compounds, 0.71% hits | Potency, µM (top dose mostly 59.6 µM), most hits filed as inhibitors | A8B2U2 | purified Giardia FBPA | AID 2451; also: nearly all actives have a fitted effect of over 55% in size
Target sequence (A8B2U2 whole entry, looked up): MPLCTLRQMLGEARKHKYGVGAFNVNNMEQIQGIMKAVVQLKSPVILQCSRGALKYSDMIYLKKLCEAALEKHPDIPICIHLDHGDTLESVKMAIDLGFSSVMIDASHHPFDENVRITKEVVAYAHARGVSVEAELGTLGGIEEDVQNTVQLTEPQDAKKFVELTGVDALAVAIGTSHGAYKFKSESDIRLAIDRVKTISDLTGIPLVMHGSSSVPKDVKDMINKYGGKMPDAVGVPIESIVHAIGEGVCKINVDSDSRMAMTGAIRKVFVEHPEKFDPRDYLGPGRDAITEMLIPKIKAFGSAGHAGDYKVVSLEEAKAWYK
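40 nM FBPA preincubated 10 min at RT with compound (up to 57.5 uM final), then substrate plus GAPDH/TPI/NAD/arsenate coupling and diaphorase/resazurin added. Fluorescence read after 20 min at RT, 525/598 nm.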
Pf growth 96h: P. falciparum growth inhibition at 96 hours | P. falciparum luciferase reporter growth, 96 h | Potency, µM (top dose mostly 28.7 µM), most hits filed as inhibitors | 320,000 compounds, 6.9% hits
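Delayed-death screen, second-generation endpoint: infected erythrocytes, 2% hematocrit, 0.05% parasitemia final; 96 hours at 37 C, 5% CO2; luciferase detection reagent; luminescence decrease equals reduced growth.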
NS1 function inh: influenza NS1 inhibition; Potency, µM (highest dose often 46.1 µM); 270,000 compounds, 0.4% hits; AID 2326; calls by dose curve; also: actives are rising curves; nearly all actives have a fitted effect of over 50% in size
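In this qHTS, NS1 from influenza A is expressed in budding yeast, where it slows growth. Cells are switched from glucose to 2% galactose medium (pH 6.0, -URA), treated with compound, and growth recovery is read at OD600.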
Shiga toxin inh: inhibitors of Shiga toxin in Vero cells | Vero cells, Shiga toxin protein synthesis inhibition reporter | inhibition, % at 38.7 µM | 290,000 compounds, 9.2% hits; in the data active = inhibition mostly above about 28%, no sharp cut-off; inactive = mostly below about 43%
Pf growth 48h: P. falciparum growth inhibition at 48 hours (one generation); Potency, µM (titrated, usually from 28.7 µM), actives largely listed as inhibitors; P. falciparum luciferase growth in erythrocytes, 48 h; 310,000 compounds, 5.9% hits
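Compounds are pin-transferred into medium, infected erythrocytes (2% hematocrit, 0.1% parasitemia final) are added, and plates sit one parasite generation at 37 C in 5% CO2. Detection reagent is then added and luminescence measured.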
CHX counter: counter-screen for Shiga toxin inhibitors: cycloheximide protein synthesis inhibition; max response, %; 300,000 compounds, 12% hits; AID 2314; cell reporter, cycloheximide protein synthesis inhibition counterscreen; in the data active = max response mostly above about 13%, no sharp cut-off; inactive = mostly below about 14%; also: read at 38.3 µM for the half of the compounds with a filed dose
Large screens that a line does not name were inactive. Unless noted, calls follow the shape of the dose curve; as a rule, active = well fitted curve in the direction sought with a large enough effect; inconclusive = small, poorly fitted or top-dose-only effect, or another doubt; inactive = no such curve, though single readings can be large; an effect the other way counts as inactive or inconclusive.

COc1c(C)cccc1C(=O)Nc1ccc(N2CCOCC2)c(Cl)c1	Shiga toxin inh 121, CHX counter 89 (no result: Pf growth 48h)
CCCN(CC(=O)Nc1ccccc1OC)C(=O)c1ccncc1	none
O=C(CSc1nnc(Cn2c(=O)sc3ccccc32)n1CCc1ccccc1)N1CCOCC1	Pf growth 96h inconclusive, Pf growth 48h 9.3µM
CC(C)OC(=O)n1c(=S)oc2ccccc21	Shiga toxin inh 68, CHX counter 44 (no result: Pf growth 48h)
O=C(CN1C(=O)C2CCCCC2C1=O)Nc1nc(-c2ccccn2)cs1 (stereo not given)	Pf growth 96h inconclusive (no result: Pf growth 48h)
O=C(NNc1ccccc1[N+](=O)[O-])Nc1cccc(Cl)c1	Pf growth 96h inconclusive, Shiga toxin inh 81.0, CHX counter 47.5
O=C(CCc1ccccc1)NCCc1nc2ccccc2[nH]1	none
COc1cccc(-n2cnc3sc(C)c(C)c3c2=O)c1	Shiga toxin inh active, CHX counter 29
Cn1c(=O)n(CC(=O)NCC2CCCO2)c(=O)c2c3c(sc21)COC(C)(C)C3 (stereo not given)	none
O=C(c1cc(Cl)ccc1Cl)N1CCOCC1	Pf growth 96h 13µM
NS(=O)(=O)c1ccc(CNC(=O)CSc2nc3ccc(Cl)cc3[nH]2)cc1	Pf growth 96h inconclusive
CS(=O)(=O)N1CCC2(CCCN(c3ccccn3)C2)CC1	none (no result: Pf growth 96h, NS1 function inh, Shiga toxin inh, Pf growth 48h, CHX counter)
Cc1ccc(C2=Nc3cccnc3C(c3ccccc3)=NN2)cc1	Shiga toxin inh 79, CHX counter 49 (no result: NS1 function inh)
NC(=O)c1c(-c2ccc(Cl)cc2Cl)csc1NC(=O)Cc1ccccc1	Pf growth 48h inconclusive, CHX counter 16
Nc1c(C(=O)Nc2ccc(S(=O)(=O)N3CCCC3)cc2)sc2nc3ccc(OC(F)(F)F)cc3cc12	Pf growth 48h 10µM
c1ccc2c(C3=NNC(=NC4CC4)SC3)c[nH]c2c1	CHX counter 38
O=Cc1c[nH]c2ccc(C(=O)c3ccccc3)cc12	CHX counter 32.4 (no result: Shiga toxin inh)
COc1ccccc1C(=O)Nc1ccnn1C1CCN(C/C=C/c2ccc(F)cc2)CC1	Pf growth 48h 12µM
O=C(NCc1ccccc1)c1ccc(Cl)nc1	Shiga toxin inh 70, CHX counter 40
CCCCN(C)CCCNC(=O)c1cn(C)c2ccc(S(=O)(=O)N(C)C3CCCCC3)cc2c1=O	Pf growth 48h inconclusive (no result: FBPA Giardia inh)
Cc1cc(NC(=O)CCC(=O)N(c2ccccc2)C(C(=O)NC2CCCC2)c2ccccc2)no1 (stereo not given)	Pf growth 96h 8.3µM, Pf growth 48h 15µM
COc1cc(N[C@@H](C)CCCN)c2ncccc2c1	FBPA Giardia inh inconclusive, Pf growth 96h 0.573µM, Pf growth 48h 0.809µM (no result: NS1 function inh, Shiga toxin inh, CHX counter)
CC(=O)N(CCC1(c2ccc(C)cc2)CCOC(C(C)C)C1)Cc1ccco1 (stereo not given)	Pf growth 96h 4.1µM, Pf growth 48h 5.9µM
COc1ccc(-n2nc(C(=O)NCC(=O)N3CCCC(C)C3)c3ccccc3c2=O)cc1 (stereo not given)	Pf growth 48h inconclusive, CHX counter 18
Cc1csc(NC(=O)CN2C(=O)COc3ccc(Cl)cc32)n1	none (no result: FBPA Giardia inh, NS1 function inh, Shiga toxin inh, CHX counter)
O=C(NCC(c1cccs1)N1CCOCC1)C1CCN(S(=O)(=O)c2ccccc2C(F)(F)F)CC1 (stereo not given)	Pf growth 96h inconclusive, Pf growth 48h inconclusive (no result: FBPA Giardia inh)
CCOC(=O)N1CCN(Cc2nc3c(c(=O)n(C)c(=O)n3C)n2Cc2ccccc2C)CC1	Pf growth 96h inconclusive, Pf growth 48h 10µM
CCOC(=O)C(C)/C(C)=N/NC(N)=S (stereo not given)	FBPA Giardia inh inconclusive, Pf growth 96h 4.7µM, Pf growth 48h 1.3µM
O=C(NC1CCS(=O)(=O)C1)Oc1ccccc1 (stereo not given)	none (no result: Pf growth 48h)
O=C(NC1CC(=O)N(c2ccc(F)cc2)C1)C(=O)c1c[nH]c2ccccc12 (stereo not given)	none (no result: FBPA Giardia inh, NS1 function inh, Shiga toxin inh, CHX counter)
CSc1ccccc1NC(=O)COc1ccc(Cl)cc1C	Shiga toxin inh 48, CHX counter 40
O=C(CCC1CCCN(C(=O)c2ccco2)C1)NCc1ccccc1F (stereo not given)	none
CC(=O)c1ccc(NC(=O)c2ccc3snnc3c2)cc1	Shiga toxin inh 65, CHX counter 50
COc1ccc(CCN(C)C(=O)CCNS(=O)(=O)c2ccccc2C(F)(F)F)cc1OC	Pf growth 96h inconclusive (no result: FBPA Giardia inh, NS1 function inh, Shiga toxin inh, CHX counter)
Cc1ccc(/C=N/NC(=O)c2ccccc2OCc2ccc(F)cc2)o1	Pf growth 96h inconclusive, Pf growth 48h inconclusive
N#Cc1c(N2CCN(c3ccc(F)cc3)CC2)nc(N)c2c(N)nc3c(c12)CC(=O)N3C1CC1	FBPA Giardia inh inconclusive, Pf growth 96h 2.6µM, Pf growth 48h 0.93µM (no result: NS1 function inh)
c1coc(C2=NCCc3ccccc32)c1	FBPA Giardia inh inconclusive
O=C(NCC(=O)N1CCC2(CC1)NCCc1[nH]cnc12)c1cccc(Cl)c1	none (no result: FBPA Giardia inh)
O=c1nc(-c2ccccc2)c2cc(Cl)ccc2[nH]1	none (no result: Pf growth 96h)
CCOC(=O)CC1C(=O)NC2CCCCC2N1C(=O)Nc1ccc(Cl)cc1 (stereo not given)	CHX counter 28 (no result: Pf growth 96h)
COc1ccc(S(=O)(=O)N(C)CC(=O)Nc2ccc3c(c2)OCO3)cc1OC	CHX counter 7.8
COc1ccc(OC)c(CNc2nc3ccccc3n2CCN2CCCCC2)c1	Pf growth 48h inconclusive (no result: Pf growth 96h)
Cc1csc2nc(CSc3ccc(Cl)cc3)cn12	Pf growth 96h 3.7µM, Shiga toxin inh 79, CHX counter 49
CN=Cc1nc(-c2ccccc2)oc1O	Shiga toxin inh active, CHX counter 29.8
Cc1ccc(SCC(=O)NCC(C)C)cc1	Shiga toxin inh 44
CC(=O)NC(Cc1c[nH]c2ccccc12)C(=O)Nc1ccc2c(c1)OCO2 (stereo not given)	Shiga toxin inh 38
Cc1ccc(C(=O)N2CCC3(CC2)Oc2ccc(F)cc2C(=O)C32CC(c3ccc(Cl)cc3)=NO2)s1 (stereo not given)	Pf growth 96h inconclusive, Pf growth 48h inconclusive
CCCn1c(-c2ccc(F)cc2)nc2c(NCC3CCN(C)CC3)nc(C)nc21	none (no result: Pf growth 96h, NS1 function inh, Shiga toxin inh, Pf growth 48h, CHX counter)
COc1ccc(C(=O)Nc2cccc(-c3nnc(-c4ccco4)o3)c2)cc1	CHX counter 31 (no result: Pf growth 96h, Pf growth 48h)
C=Cc1c(C)/c2[n-]/c1=C\c1[n-]c(c(CC)c1C)/C=c1\[n-]c3c(c1C)C(=O)C(C(=O)[O-])C=3c1[n-]c(c(C)c1CCC(=O)[O-])\C=2.[Cu].[Na+].[Na+] (stereo not given)	FBPA Giardia inh 14µM, Pf growth 96h inconclusive, Pf growth 48h inconclusive (no result: NS1 function inh, Shiga toxin inh, CHX counter)
O=C(O)C(Nc1nc(C(F)(F)F)nc2ccccc12)c1ccccc1 (stereo not given)	Pf growth 48h inconclusive
CCOC(=O)C1C(C(=O)OCC)C1(c1ccccc1)c1ccccc1 (stereo not given)	Pf growth 48h inconclusive
O=C(Cn1c(=O)[nH]c2ccccc2c1=O)Nc1ccc2c(c1)OCO2	none
COc1ccc(S(=O)(=O)N2CCN(C(=O)c3cc(C)on3)CC2)cc1	Pf growth 96h inconclusive (no result: FBPA Giardia inh, NS1 function inh, Shiga toxin inh, CHX counter)
Cc1onc(-c2ccccc2)c1C(=O)N/N=C/c1ccc(O)c([N+](=O)[O-])c1	Pf growth 96h inconclusive (no result: FBPA Giardia inh)
O=C(CSc1cccc[n+]1[O-])c1cc(Cl)ccc1Cl	FBPA Giardia inh inconclusive, Pf growth 96h 0.83µM, Shiga toxin inh 78, Pf growth 48h inconclusive, CHX counter 28 (no result: NS1 function inh)
N#C/C(=C\c1ccncc1)c1nc2c(s1)CCCC2	Shiga toxin inh 41.8, CHX counter 21.3 (no result: NS1 function inh)
O=C(Nc1nc(-c2ccccn2)cs1)C1COc2ccccc2O1 (stereo not given)	FBPA Giardia inh inconclusive, Pf growth 96h 0.37µM, Pf growth 48h 8.3µM
COc1ccc(-c2nc(CS(=O)CC(=O)NCCCN3CCOCC3)c(C)o2)cc1OC (stereo not given)	Pf growth 96h inconclusive (no result: FBPA Giardia inh)
Cc1c(C(=O)NCc2ccccc2F)oc2ccccc12	Pf growth 96h inconclusive (no result: FBPA Giardia inh)
Cc1[nH]c(=S)c(C#N)c(C)c1CC(=O)c1ccc(Br)cc1	NS1 function inh inconclusive

From PubChem
